{"source": "PubChem BioAssay (Tox21)", "note": "Where “and” joins values, the source holds several entries; their conditions need not be identical. Identical values can stand only once. Inconclusive results are not listed. Entries that show only a call come without a potency. A structure can be active in one record and inactive in another. Calls of active or inactive are those of the source. Calls follow the shape of the dose curve; as a rule, active = well fitted activation curve with a large enough effect in the repeat runs; inconclusive = weak or mixed curves; inactive = no such curve, though single readings can be large or run the other way. Potency is read from the fitted curve at half-maximal effect.", "data": [{"target": "Aryl hydrocarbon receptor (Homo sapiens) (UniProt P35869)", "sequence (P35869 whole entry, looked up)": "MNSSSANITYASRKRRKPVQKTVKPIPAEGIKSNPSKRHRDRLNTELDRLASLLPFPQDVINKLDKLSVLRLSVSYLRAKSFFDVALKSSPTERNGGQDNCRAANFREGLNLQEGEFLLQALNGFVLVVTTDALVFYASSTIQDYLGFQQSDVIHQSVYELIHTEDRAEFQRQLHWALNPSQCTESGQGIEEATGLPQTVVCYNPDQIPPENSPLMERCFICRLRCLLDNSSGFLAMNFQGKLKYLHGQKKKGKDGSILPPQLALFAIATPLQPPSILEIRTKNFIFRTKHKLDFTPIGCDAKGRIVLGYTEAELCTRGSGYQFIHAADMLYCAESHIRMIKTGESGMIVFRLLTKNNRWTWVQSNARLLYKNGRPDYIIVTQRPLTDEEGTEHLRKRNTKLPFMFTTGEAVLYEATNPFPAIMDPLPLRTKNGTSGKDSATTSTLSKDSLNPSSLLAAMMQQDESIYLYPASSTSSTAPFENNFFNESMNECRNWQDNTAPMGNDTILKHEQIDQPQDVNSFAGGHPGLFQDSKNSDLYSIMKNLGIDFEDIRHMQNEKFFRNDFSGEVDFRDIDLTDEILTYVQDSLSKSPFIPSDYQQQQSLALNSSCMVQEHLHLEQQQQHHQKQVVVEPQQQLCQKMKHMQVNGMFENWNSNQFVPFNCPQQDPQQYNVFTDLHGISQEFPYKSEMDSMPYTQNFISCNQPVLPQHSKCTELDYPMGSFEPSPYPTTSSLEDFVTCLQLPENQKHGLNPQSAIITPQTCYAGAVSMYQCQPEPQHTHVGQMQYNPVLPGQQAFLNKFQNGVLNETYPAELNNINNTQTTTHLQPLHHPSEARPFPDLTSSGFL", "assay": "qHTS assay to identify small molecule that activate the aryl hydrocarbon receptor (AhR) signaling pathway (AID 743085); also: nearly all actives have a fitted effect of over 15% in size;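 as to activation: HG2L7.5c1 human HepG2 liver cells with stably integrated DRE-driven firefly reporter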", "details": "HepG2 AhR-luc (HG2L7.5c1), luciferase, 24 h; series mostly up to 70.3 µM; activation: at the top concentration", "method_in_brief": "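AhR agonist activity is inferred from enhanced light output of a DRE-controlled firefly luciferase reporter in HepG2 cells, measured with ONE-Glo following 24 h treatment at 37C.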", "values": [{"smiles": "C=CCOC(=O)CC(C)C", "Potency": "inactive"}, {"smiles": "Cc1c(N(C)C)c(=O)n(-c2ccccc2)n1C", "Potency": "inactive"}, {"smiles": "Cc1cccc(Nc2cc(Cl)nc(SCC(=O)O)n2)c1C", "Potency": "inactive"}, {"smiles": "NC(=O)N/N=C/c1ccc([N+](=O)[O-])o1", "Potency": "inactive and 19.3 µM (active)"}, {"smiles": "COc1cc2c(c(OC)c1OC)-c1ccc(OC)c(=O)cc1[C@@H](NC(C)=O)CC2", "activation": "3.63% (inactive)"}, {"smiles": "NC(=O)N1c2ccccc2C=Cc2ccccc21", "Potency": "inactive"}, {"smiles": "COc1ccccc1O", "Potency": "inactive"}, {"smiles": "C=C(C)OC(C)=O", "Potency": "inactive"}, {"smiles": "COC1=CC(=O)C[C@@H](C)[C@]12Oc1c(Cl)c(OC)cc(OC)c1C2=O", "Potency": "inactive"}, {"smiles": "CCCCCCCCOc1ccc(C(=O)c2ccccc2)c(O)c1", "Potency": "inactive"}, {"smiles": "COc1cc(O)c(C(=O)c2ccccc2)cc1S(=O)(=O)O", "Potency": "inactive"}, {"smiles": "Cc1cnc(NC(=O)C2=C(O)c3ccccc3S(=O)(=O)N2C)s1", "Potency": "inactive and 61.1 µM (active)"}, {"smiles": "COCC(C)N", "note": "(stereo unspecified)", "Potency": "inactive"}, {"smiles": "CC(=O)CCC(C)C", "Potency": "inactive"}, {"smiles": "CCCCOCCOCCOC(C)=O", "Potency": "inactive"}, {"smiles": "N[C@@H](Cc1c[nH]c2ccc(O)cc12)C(=O)O", "Potency": "9.44 µM (active) and 5.29 µM (active)"}, {"smiles": "CC(=O)OC/C=C(C)/C=C/C=C(C)/C=C/C1=C(C)CCCC1(C)C", "Potency": "inactive"}, {"smiles": "CCCCOC(=O)CCCCCCCCC(=O)OCCCC", "activation": "-0.422% (inactive)"}, {"smiles": "CC(=O)/C=C/C1=C(C)CCCC1(C)C", "Potency": "inactive"}, {"smiles": "Cc1ccc(O)c(-n2nc3ccccc3n2)c1", "Potency": "21.1 µM (active) and 60.6 µM (active) and 17.2 µM (active)"}, {"smiles": "O=C(O)CCCCC1CCSS1", "note": "(stereo unspecified)", "Potency": "inactive"}, {"smiles": "OC[C@@H](O)[C@@H](O)[C@H](O)[C@H](O)CO", "Potency": "inactive"}, {"smiles": "CC(C)(C)NCC(O)c1ccc(O)c(CO)c1", "note": "(stereo unspecified)", "Potency": "inactive"}, {"smiles": "CC(C)(C)CC(C)(C)c1ccc(O)c(-n2nc3ccccc3n2)c1", "Potency": "inactive"}, {"smiles": "CN(C)C=O", "Potency": "inactive"}, {"smiles": "CC1(C)O[C@@H]2[C@@H](CO[C@@]3(COS(N)(=O)=O)OC(C)(C)O[C@@H]23)O1", "Potency": "inactive"}]}]}
